According to PubChem BioAssay AID2284216 (EPA ToxCast):
Active and inactive are the calls of the source. The calls were made as follows: active = hit-call score of the fitted dose curve at least 0.9, where 1 is the maximum; inactive = score below 0.9.

target: rat Peripheral Benzodiazepine Receptor (PBR), Tspo (gene 24230) (UniProt P16257); experiment: ERF_TW_TR_rTSPO: Eurofins (ERF) Radioligand Binding Assay for rat Peripheral Benzodiazepine Receptor (PBR) Antagonism
Experimental: ERF_TW_TR_rTSPO is a biochemical, single-readout assay that uses extracted gene-proteins in a cell-free assay. Measurements were taken 0.25 hour after chemical dosing in a 96-well plate. See PBR Rat Binding (Antagonist Radioligand) Assay, Panlabs.ERF_TW_TR_rTSPO is an assay component calculated from the ERF_TW_TR_rTSPO assay. It is designed to measure radioligand binding using a type of binding reporter as detected by scintillation counting with radiometry technology.Data from the assay component ERF_TW_TR_rTSPO was analyzed at the assay endpoint, ERF_TW_TR_rTSPO, in the positive analysis fitting direction relative to DMSO as the negative control and baseline of activity. Using a type of binding reporter, loss-of-signal activity can be used to understand changes in transporter binding as they relate to gene TSPO. To generalize the intended target to other relatable targets, this assay endpoint is annotated to the transporter intended target family, where the subfamily is cholesterol transporter.
Cells are incubated for 15 minutes at room temprature with [3H]PK 11195 (0.2 nM) as lingand.Test Sample Requirements: Minimum for 1) Screen: 60 ul of 10 mM stock -OR- 1 mg (pre-weighed) for 10uM final testing. . 2) Dose Response: 90 ul of 10 mM stock -OR- 1 mg (pre-weighed) for a top concentration at 10uM. .

Chain of rat Peripheral Benzodiazepine Receptor (PBR), Tspo (gene 24230) (P16257 whole entry, looked up): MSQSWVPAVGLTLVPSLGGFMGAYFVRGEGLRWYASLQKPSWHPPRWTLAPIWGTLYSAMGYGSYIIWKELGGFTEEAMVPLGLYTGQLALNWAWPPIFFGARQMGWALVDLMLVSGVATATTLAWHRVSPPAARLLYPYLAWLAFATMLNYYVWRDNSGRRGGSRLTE

| SMILES | AC50 |
| --- | --- |
| COc1cc(CCC(=O)CC(=O)CCc2ccc(O)c(OC)c2)ccc1O | 2550 nM (active) |
| O=C(/C=C/c1ccc(O)cc1)CC(=O)/C=C/c1ccc(O)cc1 | 161 nM (active) |
